# Source: PubChem BioAssay (NCATS)
# Results filed as inconclusive are left out. Where a call stands in place of a potency, no number is given. Activity calls are given as the source filed them. Calls come from the whole dose curve; as a rule, active = well fitted curve in the direction sought with a large enough effect; inconclusive = small, poorly fitted or top-dose-only effect, or another doubt; inactive = no such curve, though single readings can be large; an effect the other way counts as inactive or inconclusive. Where a SMILES comes first, the peptide text is derived from it. [ ]: non-standard residue; d: D form. ξ: configuration not given here. ξLac(3-iPr) = CC(C)CC(O)C(=O)O; NMeV = CN[CH](C(=O)O)C(C)C; βAla = NCCC(=O)O
# Key:
# [1] = P-glycoprotein substrates identified in KB-3-1 adenocarcinoma cell line, qHTS therapeutic library screen (AID 1346986); note: nearly all actives have a fitted effect of over 60% in size
# Method in brief: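 Compounds were tested in dose-response against KB-3-1 and KB-8-5-11 cells at 37 degree C for 72 h, and viability was measured by luminescence. AC50 values came from curve fitting with class-based activity calls.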
# [2] = P-glycoprotein substrates identified in KB-8-5-11 adenocarcinoma cell line, qHTS therapeutic library screen (AID 1346987); note: nearly all actives have a fitted effect of over 65% in size; note: potency is the fitted concentration of half-maximal effect; for activity change, negative = cytotoxicity: series mostly up to about 44 µM
# Method in brief: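 P-gp-mediated resistance screen: KB-8-5-11 cells treated 72 h with compounds in dose-response. CellTiter-Glo viability.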
smiles,measurement,setting,value
CC(NC(=O)C(O)C(C)C)C(=O)NC1C(=O)N(C)CCc2ccccc21 (stereo unspecified),Potency,[1],inactive
same,Potency,[2],inactive
C=C1CC[C@@H]2[C@](C)(CO[C@@H]3O[C@H](CO)[C@@H](O)[C@H](O)[C@H]3O)[C@H](O)CC[C@@]2(C)[C@@H]1C/C=C1/C(=O)OC[C@H]1O,Potency,[1],inactive
same,Potency,[2],inactive
O=C(CC1C(=O)Nc2ccccc21)OC[C@H]1O[C@@H](OCCc2ccc(O)cc2)[C@H](O)[C@@H](O)[C@@H]1O (stereo partly specified),Potency,[1],inactive
same,Potency,[2],inactive
CC(C)C[C@H](CC(=O)NO)C(=O)N[C@H](C(=O)N[C@@H](C)C(=O)NCCN)C(C)(C)C,outcome,[1],inactive [at 9.29 µM]
same,"activity change, negative = cytotoxicity",[2],2.84% [at 9.29 µM] (inactive)
CC[C@@H](O)C[C@@H]1C(C)=C[C@@H]2CCCC[C@@H]2[C@@]1(C)C(=O)O,Potency,[1],inactive
same,Potency,[2],inactive
CC(O)/C=C/C1(O)C(C)C(O[C@@H]2O[C@H](CO)[C@@H](O)[C@H](O)[C@H]2O)C(O)CC1(C)C (stereo partly specified),Potency,[2],inactive
CC1(C)CC[C@]2(C(=O)O)CC[C@]3(C)C(=CCC4[C@@]5(C)CC[C@H](O[C@@H]6O[C@H](CO)[C@@H](O)[C@H](O)[C@H]6O[C@@H]6O[C@H](CO)[C@@H](O)[C@H](O)[C@H]6O)[C@@](C)(CO)C5CC[C@]43C)[C@@H]2C1 (stereo partly specified),Potency,[2],inactive
C[C@@H]1O[C@@H](O[C@@H]2[C@@H](O)[C@H](O[C@H]3[C@H](O[C@H]4CC[C@@]5(C)C(CC[C@]6(C)C5CC=C5[C@@H]7CC(C)(C)CC[C@]7(C(=O)O[C@@H]7O[C@H](CO)[C@@H](O)[C@H](O)[C@H]7O[C@@H]7O[C@@H](C)[C@H](O[C@@H]8O[C@@H](C)[C@H](O)[C@@H](O)[C@H]8O)[C@@H](O)[C@H]7O)CC[C@]56C)[C@@]4(C)CO)O[C@H](C(=O)O)[C@@H](O)[C@@H]3O)O[C@H](CO)[C@H]2O)[C@H](O)[C@H](O)[C@H]1O (stereo partly specified),"activity change, negative = cytotoxicity",[2],9.26% [at 9.29 µM] (inactive)
C[C@@H]1O[C@@H](O[C@H]2[C@H](OC(=O)[C@]34CCC(C)(C)C[C@H]3C3=CCC5[C@@]6(C)C[C@H](O)[C@H](O[C@@H]7O[C@H](CO)[C@@H](O[C@H]8OC[C@](O)(CO)[C@H]8O)[C@H](O)[C@H]7O)[C@@](C)(CO)C6[C@H](O)C[C@@]5(C)[C@]3(C)C[C@H]4O)OC[C@H](O)[C@@H]2O)[C@H](O)[C@H](O)[C@H]1O[C@@H]1OC[C@@H](O)[C@H](O[C@@H]2OC[C@](O)(CO)[C@H]2O)[C@H]1O (stereo partly specified),"activity change, negative = cytotoxicity",[2],9.78% [at 9.29 µM] (inactive)
CC12CCC(OC3OC(CO)C(O)C(OC4OC(CO)C(O)C(O)C4O)C3O)CC1=CCC1C2CCC2(C)/C(=C3/COC(=O)C3)CCC12O (stereo unspecified),Potency,[2],inactive
CNS(=O)(=O)CC1CCC(N(C)c2ncnc3[nH]ccc23)CC1 (stereo unspecified),Potency,[2],inactive
CC(C)c1ccc2c(c1)C(=O)CC1[C@@](C)(C(=O)O)CCC[C@]21C (stereo partly specified),Potency,[2],inactive
CC(=O)NC1=NN(C(C)=O)C(C)(c2ccccc2)S1 (stereo unspecified),Potency,[2],5.8 µM (active)
CCO[C@@H]1OC(=O)C[C@@H]1NC(=O)[C@@H]1CCCN1C(=O)[C@@H](NC(=O)c1ccc(N)c(Cl)c1)C(C)(C)C,Potency,[2],inactive
Cc1cc2c(c(=O)[nH]1)OC(C(O)CC(C)C)O2 (stereo unspecified),Potency,[2],inactive
C[C@]1(CO)CCC[C@]2(C)C3=C(CCC12)COC3 (stereo partly specified),Potency,[2],inactive
C=CC(C)(O)CC/C=C(\C)C(=O)OC1C(O)C(CO)OC(OC(=O)C23CCC(C)(C)CC2C2=CCC4C5(C)CCC(OC6OC(COC7OCC(OC(C)=O)C(O)C7OC7OC(COC(C)=O)C(O)C(O)C7O)C(O)C(O)C6O)C(C)(C)C5CCC4(C)C2(C)C(O)C3O)C1OC1OCC(OC2OCC(O)C(OC3OCC(O)C(O)C3O)C2O)C(O)C1O (stereo unspecified),"activity change, negative = cytotoxicity",[2],9.63% [at 5.11 µM] (inactive)
CC1(C)CC[C@]2(C(=O)O[C@@H]3O[C@H](CO)[C@@H](O)[C@H](O)[C@H]3O)CC[C@]3(C)C(=CCC4[C@@]5(C)CC[C@H](O[C@@H]6O[C@H](C(=O)O)[C@@H](O)[C@H](O)[C@H]6O)[C@@](C)(CO)C5CC[C@]43C)C2C1 (stereo partly specified),"activity change, negative = cytotoxicity",[2],-4.65% [at 9.29 µM] (inactive)
CCCCc1nc2cc(/C=C/C(=O)NO)ccc2n1CCN(CC)CC,Potency,[2],3.26 µM (active)
CC(C)(C)Nc1nc(Nc2ccc(C(N)=O)cc2)cc(N)c1C#N,Potency,[2],2.06 µM (active)
Cc1cccc(C)c1-n1c(=O)c2cnc(Nc3ccc(N4CCN(C)CC4)cc3)nc2n2c3ccccc3nc12,Potency,[2],0.92 µM (active)
O=S(=O)(c1ccc(S(=O)(=O)n2cnc3ccccc32)cc1)N1CCCCCC1,Potency,[2],inactive
c1cc(OCCCN2CCCCC2)ccc1CN1CCCCC1,Potency,[2],inactive
CC/C=C\CCO[C@@H]1O[C@H](CO)[C@@H](O)[C@H](O)[C@H]1O,Potency,[2],inactive
CC(O)/C=C/C1C(C)C(O[C@@H]2O[C@H](CO)[C@@H](O)[C@H](O)[C@H]2O)C(O)CC1(C)C (stereo partly specified),Potency,[2],inactive
O=C(O)c1ccc(OC2OC(CO)C(O)C(O)C2O)cc1 (stereo unspecified),Potency,[2],inactive
CC1(C(=O)O)CCCC2(C)C3=CCC4CC3(CCC12)CC4CO (stereo unspecified),Potency,[2],inactive
CC1(C)CCCC2(C)C(CO)C(CO)=CCC12 (stereo unspecified),Potency,[2],inactive
CC12CCC(C(OC3OC(COC4OCC(O)(CO)C4O)C(O)C(O)C3O)C1)C(C)(C)O2 (stereo unspecified),Potency,[2],inactive
C/C=C/C=C/C(O)=C1\C(O)=C(C)C(=O)[C@@]2(C)OC(=O)[C@@](C)(NC(=O)/C=C/C(=O)O)[C@@H]12,Potency,[2],inactive
COC(=O)c1cc(OC)c(O[C@@H]2O[C@@H](C)[C@H](O)[C@@H](O)[C@H]2O)c(OC)c1,Potency,[2],inactive
N#Cc1ccc(-c2cnc3[nH]cc(NC(=O)c4cccnc4)c3c2)cc1,Potency,[2],inactive
NCc1ccc(Nc2ncc(F)c(Nc3ccccc3)n2)cc1,Potency,[2],5.8 µM (active)
COc1ccccc1Oc1ccc(N(Cc2cccnc2)S(=O)(=O)CC(F)(F)F)cc1,Potency,[2],inactive
COC(=O)C12C(=O)C(C)=C(O)C1(C)C(C)=CC1C3(CO)CCC(O)C(C)(C)C3CCC12C (stereo unspecified),Potency,[2],inactive
O=C(c1cn(Cc2cncn2Cc2ccc(Br)cc2)cc1-c1cccc2ccccc12)N1CCOCC1,Potency,[2],4.11 µM (active)
Cc1ccc(NC(=O)c2ccc(CN3CC[C@H](N(C)C)C3)c(C(F)(F)F)c2)cc1Nc1nccc(-c2cncnc2)n1,Potency,[2],inactive
O=C1CCC=CC1(O)C(=O)OCc1ccccc1O[C@@H]1O[C@H](CO)[C@@H](O)[C@H](O)[C@H]1O (stereo partly specified),Potency,[2],inactive
C[C@@H]1O[C@@H](O[C@H]2[C@H](O)[C@@H](C(=O)O)O[C@@H](O[C@H]3CC[C@@]4(C)C(CC[C@]5(C)C4CC=C4C6CC(C)(C)CC[C@]6(C(=O)O)CC[C@]45C)C3(C)C)[C@@H]2O[C@@H]2OC[C@@H](O)[C@H](O)[C@H]2O)[C@H](O)[C@H](O)[C@H]1O (stereo partly specified),outcome,[2],inactive [at 9.29 µM]
CO[C@@H](C)Cn1c(=O)n(C)c2cnc3ccc(-c4cncc(C(C)(C)O)c4)cc3c21,Potency,[2],0.651 µM (active)
O=C(Nc1ccc(S(=O)(=O)C(F)(F)F)cc1)C1=CCN(c2ncccc2C(F)(F)F)CC1,Potency,[2],14.6 µM (active)
COc1ccc(N(C)c2nc(C)nc3ccccc23)cc1,Potency,[2],0.0065 µM (active)
O=C(Nc1ccc(S(=O)(=O)Nc2nccs2)cc1)C(c1ccccc1)c1ccccc1,Potency,[2],inactive
COc1ccc([C@@H]2OC[C@H]3[C@@H]2CO[C@@H]3c2ccc(OC3OC(CO)C(O)C(O)C3O)c(OC)c2)cc1OC (stereo partly specified),Potency,[2],inactive
C=CC[C@]12C[C@@H](OC)C(=O)C(OC)=C1O[C@@H](c1cc(OC)c3c(c1)OCO3)[C@@H]2C,Potency,[2],inactive
Nc1nc(-n2cc(C(=O)O)c(=O)c3cc(F)c(N4CC(O)C4)c(Cl)c32)c(F)cc1F,Potency,[2],inactive
CC1CCC2(C=O)C(CO)=CCCC2C1(C)CC(=O)O (stereo unspecified),Potency,[2],inactive
CC(C)CC1OC(=O)C2CCCN2C(=O)CCNC(=O)C(Cc2ccccc2)NC(=O)C(C(C)C)N(C)C(=O)C(C(C)C)N(C)C1=O (stereo unspecified) (cyclo([ξLac(3-iPr)][NMeV][NMeV]F[βAla]P); configuration not given here),Potency,[2],inactive
C1CCC[C@H]2CCCN3CC[C@@H](CCCCCC[C@@H]4CCCN5CC[C@@H](CC1)O[C@@H]45)O[C@@H]23,outcome,[2],inactive [at 0.0709 µM]
CC1(C)CCC2(C(=O)OC3OC(CO)C(O)C(O)C3O)CCC3(C)C(=CCC4C5(C)CCC(OC6OC(C(=O)O)C(OC7OC(CO)C(O)C(O)C7O)C(OC7OC(CO)C(O)C(O)C7O)C6O)C(C)(C)C5CCC43C)C2C1 (stereo unspecified),"activity change, negative = cytotoxicity",[2],4.92% [at 9.29 µM] (inactive)
C[C@@H]1O[C@@H](O[C@H]2[C@H](OC(=O)[C@]34CCC(C)(C)C[C@H]3C3=CCC5[C@@]6(C)C[C@H](O)[C@H](O[C@@H]7O[C@H](CO)[C@@H](O)[C@H](O)[C@H]7O)[C@@](C)(CO)C6[C@H](O)C[C@@]5(C)[C@]3(C)CC4)OC[C@H](O)[C@@H]2O)[C@H](O)[C@H](O)[C@H]1O[C@@H]1OC[C@@H](O)[C@H](O[C@@H]2OC[C@](O)(CO)[C@H]2O)[C@H]1O (stereo partly specified),"activity change, negative = cytotoxicity",[2],6.69% [at 9.29 µM] (inactive)
